The values below come from PubChem BioAssay (NCI).

Some test systems named below: NCI-H226 lung; NCI-H322M lung; HOP-62 NSCLC; NCI-H460 lung; HOP-92 NSCLC; NCI-H522 lung; A549/ATCC NSCLC; 786-0 renal; COLO 205 colon; DU-145 prostate; K-562 leukemia; MALME-3M melanoma; MDA-MB-231 breast; RXF 393 renal; SF-268 CNS; SF-295 CNS; SF-539 CNS; UACC-257 melanoma; M14 melanoma; HCT-15 colon.
Holding throughout (assay): NCI-60 one-dose screen, 48 h (100 = growth as untreated, 0 = no growth, -100 = all killed)
Common to all, as to conditions: 10 µM unless noted

This is part of a sample that, as a whole, favours compounds with a hit. Of some 83,000 tested, about 20% had one in any assay.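 Growth was measured after 48 h exposure to one concentration of compound in 96-well plates. Values under 10 count as active.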 Values without a mark were called inactive. The source made the active and inactive calls.

For the compound `C#Cc1nc(C2=C(C)C(OC(=O)CCC(=O)O)CC2)cs1` (stereo not given), the growth was 106% in the assay on NCI-H226 lung; 104% in the assay with NCI-H322M lung; 111% with HOP-62 NSCLC; 107% with NCI-H460 lung; 106% with HOP-92 NSCLC; 101% with NCI-H522 lung. Moreover, the growth in the assay on A549/ATCC NSCLC was 90.7%; with 786-0 renal it was -86.5% (active); in the assay with COLO 205 colon it was 122%; with DU-145 prostate, 106%; with K-562 leukemia it was 104%; in the assay on MALME-3M melanoma, 107%. The growth with MDA-MB-231 breast was 104%; in the assay with RXF 393 renal it was 113%; in the assay with SF-268 CNS, 99.9%; in the assay on SF-295 CNS, 108%; with SF-539 CNS, 100%; in the assay on UACC-257 melanoma, 102%. Further, the values for the growth in the assay on M14 melanoma and in the assay with HCT-15 colon were 103% and 99.8%, respectively.

Turning to `CCCSc1nc(Nc2ccc(/C(C)=N\NC(N)=S)cc2)c(C#N)c(-c2ccc(OC)cc2)n1`, the growth was 27% with NCI-H226 lung; 80.8% in the assay with NCI-H322M lung; 31.6% in the assay on HOP-62 NSCLC; 42.8% in the assay with NCI-H460 lung; -20.9% (active) in the assay on HOP-92 NSCLC; 89% in the assay on NCI-H522 lung. Moreover, the growth is 60.6% in the assay with A549/ATCC NSCLC; 5.18% (active) in the assay with 786-0 renal; 113% in the assay on COLO 205 colon; 52.2% in the assay with DU-145 prostate; 85.1% with K-562 leukemia; 49.2% in the assay on MALME-3M melanoma. Moreover, the growth in the assay with MDA-MB-231 breast was 7.95% (active); in the assay with RXF 393 renal, 10.8%; in the assay with SF-268 CNS, 64.5%; with SF-295 CNS it was 42.2%; in the assay with SF-539 CNS, 18.7%; in the assay on UACC-257 melanoma, 93.7%. The growth was 79.5% in the assay with M14 melanoma and 75.7% with HCT-15 colon.

In the case of `CN1C(=S)N(C)C2C1NN=C1SC(c3ccccc3)=CC(=O)N12` (stereo not given), the growth was 83.6% in the assay on NCI-H226 lung; 104% with NCI-H322M lung; 109% in the assay on HOP-62 NSCLC; 103% with NCI-H460 lung; 72.8% in the assay with HOP-92 NSCLC; 87.2% in the assay with NCI-H522 lung. Besides, the growth is 93.7% in the assay with A549/ATCC NSCLC; 98% in the assay on 786-0 renal; 111% in the assay on COLO 205 colon; 106% with DU-145 prostate; 57.4% in the assay on K-562 leukemia; 97.7% with MALME-3M melanoma. For the same compound, the growth with MDA-MB-231 breast is 83.3%; in the assay with RXF 393 renal, 97.8%; in the assay with SF-268 CNS, 108%; in the assay with SF-295 CNS, 98%; in the assay on SF-539 CNS it was 90.8%; in the assay with UACC-257 melanoma, 99%. For the same compound, the growth is 101% with M14 melanoma and 89.5% in the assay on HCT-15 colon.

Consider `COc1ccc(NC(=O)c2sc3nc(-c4cnccn4)cc(-c4cccs4)c3c2N)cc1`, for which the growth was 35.5% in the assay on NCI-H226 lung; 82.3% with NCI-H322M lung; 84.4% in the assay with HOP-62 NSCLC; 55.3% with NCI-H460 lung; 57.7% with HOP-92 NSCLC; 78.2% in the assay on NCI-H522 lung. Further, the growth is 72.5% in the assay on A549/ATCC NSCLC; 62.7% in the assay with 786-0 renal; 64.7% in the assay on COLO 205 colon; 88.9% in the assay with DU-145 prostate; 54.5% in the assay on K-562 leukemia; 86.5% in the assay on MALME-3M melanoma. In addition, the growth with MDA-MB-231 breast was 79.7%; in the assay with RXF 393 renal, 31.7%; in the assay on SF-268 CNS, 81%; in the assay with SF-295 CNS it was 84%; in the assay with SF-539 CNS, -14.2% (active); with UACC-257 melanoma, 85.1%. The figures for the growth in the assay with M14 melanoma and with HCT-15 colon were 81.2% and 66.5%, respectively.

On to `Nc1nc(N)c2c(n1)NC(c1ccc(F)cc1)CC(c1ccc(Nc3nc(NCCO)nc(Nc4ccc(Cl)cc4)n3)cc1)=N2` (stereo not given), for which the growth with NCI-H226 lung is 22.2%; in the assay with NCI-H322M lung, 29.1%; with HOP-62 NSCLC it was 68.1%; in the assay on NCI-H460 lung, -54.5% (active); with HOP-92 NSCLC it was -65.5% (active); with NCI-H522 lung, -18.4% (active). In addition, the growth in the assay with A549/ATCC NSCLC was 57%; with 786-0 renal, -71.1% (active); with COLO 205 colon it was 28.4%; with DU-145 prostate it was 12.2%; in the assay with K-562 leukemia, 0.513% (active); in the assay with MALME-3M melanoma, -60.4% (active). Moreover, the growth is -75.8% (active) with MDA-MB-231 breast; -77.4% (active) with RXF 393 renal; 38.7% in the assay on SF-268 CNS; 9.06% (active) in the assay on SF-295 CNS; -78.9% (active) in the assay on SF-539 CNS; 106% with UACC-257 melanoma. Besides, the growth is -66.1% (active) in the assay with M14 melanoma and -48.3% (active) with HCT-15 colon.

As for `CCOC(=O)c1c(Nc2ccccc2)nn2c(N)c(C#N)c(-c3ccc(F)cc3)nc12`, the growth with NCI-H226 lung was 90.6%; in the assay on NCI-H322M lung, 101%; in the assay with HOP-62 NSCLC, 91.7%; with NCI-H460 lung, 86.8%; in the assay on HOP-92 NSCLC, 99.5%; in the assay with NCI-H522 lung, 90.5%. Also, the growth in the assay on A549/ATCC NSCLC is 96.1%; in the assay with 786-0 renal, 80.8%; with COLO 205 colon it was 93.4%; with DU-145 prostate, 83.2%; in the assay on K-562 leukemia, 52.3%; in the assay on MALME-3M melanoma, 91.8%. Further, the growth is 78.6% in the assay on MDA-MB-231 breast; 84.9% with RXF 393 renal; 85.6% with SF-268 CNS; 86.5% with SF-295 CNS; 88.1% with SF-539 CNS; 101% in the assay on UACC-257 melanoma. Further, the growth in the assay on M14 melanoma is 91.2%; in the assay on HCT-15 colon it was 69.8%.

As for `O=C(Oc1ccc2ccc(=O)oc2c1)c1ccc(Cl)cc1`, the growth was 104% in the assay with NCI-H226 lung; 99% in the assay with NCI-H322M lung; 108% in the assay with HOP-62 NSCLC; 103% with NCI-H460 lung; 95.2% in the assay on HOP-92 NSCLC; 105% with NCI-H522 lung. Further, the growth is 94.2% in the assay with A549/ATCC NSCLC; 100% in the assay with 786-0 renal; 114% in the assay on COLO 205 colon; 108% in the assay on DU-145 prostate; 115% in the assay on K-562 leukemia; 102% in the assay with MALME-3M melanoma. In addition, the growth in the assay on MDA-MB-231 breast was 103%; with RXF 393 renal it was 116%; in the assay with SF-268 CNS it was 106%; with SF-295 CNS it was 101%; in the assay with SF-539 CNS it was 101%; in the assay on UACC-257 melanoma, 106%. In addition, the growth with M14 melanoma was 107%; in the assay with HCT-15 colon, 97.9%.

In the case of `CN(C)c1ccc(-c2c(NC(C)(C)C)nc3c(OCCc4ccccc4)cccn23)cc1`, the growth in the assay with NCI-H226 lung is 10.6%; in the assay with NCI-H322M lung it was 12.2%; in the assay with HOP-62 NSCLC, 25.1%; in the assay on NCI-H460 lung, 3.22% (active); in the assay with HOP-92 NSCLC, -27.5% (active); in the assay with NCI-H522 lung it was 5.7% (active). Moreover, the growth with A549/ATCC NSCLC was 23.2%; in the assay on 786-0 renal, 20.8%; in the assay with COLO 205 colon it was -84.6% (active); in the assay on DU-145 prostate, 33.2%; in the assay on K-562 leukemia, 3.1% (active); with MALME-3M melanoma, 12.9%. Besides, the growth is 25.5% in the assay on MDA-MB-231 breast; -25.8% (active) in the assay on RXF 393 renal; 56.6% with SF-268 CNS; -12.7% (active) in the assay on SF-295 CNS; 17.8% in the assay with SF-539 CNS; 3.18% (active) with UACC-257 melanoma. The growth in the assay with M14 melanoma was 29.7%; in the assay on HCT-15 colon, 0.0072% (active).
